Measurements reported in PubChem BioAssay (Tox21).
Records with an inconclusive call do not appear. The source made the active and inactive calls. Unless noted, calls come from the whole dose curve.

What was measured:
[1] = target: Peroxisome proliferator-activated receptor delta (Homo sapiens) (UniProt Q03181); assay: qHTS assay to identify small molecule agonists of the peroxisome proliferator-activated receptor delta (PPARd) signaling pathway (AID 743212)
Outline: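 HEK293H PPARd-bla cells; 5 h preincubation 37 C/5% CO2; compound (DMSO) 37 C; LiveBLAzer B/G FRET substrate 2 h RT; fluorescence intensity.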

[2] = qHTS assay to identify small molecule antagonists of the peroxisome proliferator-activated receptor delta (PPARd) signaling pathway - cell viability counter screen (AID 743213; active = well fitted curve in the direction sought with a large enough effect in the repeat runs; an effect the other way counts as inactive or inconclusive; note: nearly all actives have a fitted effect of over 50% in size)
Outline: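 CellTiter-Glo was added to PPARd-bla HEK293H wells following 17 h compound treatment in the presence of 300 nM L165041. Luminescence was recorded after 30 min at room temperature.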

[3] = target: Peroxisome proliferator-activated receptor delta (Homo sapiens) (UniProt Q03181); assay: qHTS assay to identify small molecule antagonists of the peroxisome proliferator-activated receptor delta (PPARd) signaling pathway (AID 743215; active = well fitted inhibition curve with a large enough effect in the signal ratio in the repeat runs, not every such curve was filed as active; the % refers to the signal ratio;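 note: cells stimulated with agonist L165041 at 300 nM final during compound exposure; series mostly up to about 62 µM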)
Outline: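 PPARd UAS-bla HEK293H cells were pre-incubated 5 h at 37 C, then given test compounds in DMSO plus agonist L165041 (300 nM final). After 17 h at 37 C, beta-lactamase FRET substrate was added; fluorescence read after 2 h at room temperature.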

[4] = qHTS assay to identify small molecule agonists of the farnesoid-X-receptor (FXR) signaling pathway - cell viability counter screen (AID 743218; active = well fitted curve in the direction sought with a large enough effect in the repeat runs; an effect the other way counts as inactive or inconclusive; note: nearly all actives have a fitted effect of over 45% in size)
Outline: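 FXR-UAS-bla HEK 293T cells, plated 5 h at 37 C, were exposed to compounds for 16 h at 37 C. CellTiter-Glo was then added to the same wells as the bla readout; luminescence read after 30 min at room temperature.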

[5] = qHTS assay to identify small molecule antagonists of the farnesoid-X-receptor (FXR) signaling pathway - cell viability counter screen (AID 743221; active = well fitted cell-killing curve with a large enough effect in the repeat runs, not every such curve was filed as active; note: nearly all actives have a fitted effect of over 50% in size)
Outline: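 GeneBLAzer FXR-UAS-bla HEK 293T cells, compound plus chenodeoxycholic acid (50 uM final), 16 h at 37 C. CellTiter-Glo added to the same wells after the beta-lactamase read; luminescence read after 30 min at room temperature as viability.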

[6] = target: Vitamin D3 receptor (Homo sapiens) (UniProt P11473); assay: qHTS assay to identify small molecule agonists of the vitamin D receptor (VDR) signaling pathway (AID 743222)
Outline: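 VDR-bla cells were plated 4 h at 37C/5% CO2, then exposed to compounds in DMSO for 16 h. After LiveBLAzer B/G FRET substrate addition and 2 h at room temperature, beta-lactamase reporter fluorescence was read.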

[7] = qHTS assay to identify small molecule agonists of the vitamin D receptor (VDR) signaling pathway - cell viability counter screen (AID 743224; active = well fitted curve in the direction sought with a large enough effect in the repeat runs; an effect the other way counts as inactive or inconclusive; note: series mostly up to about 63 µM; nearly all actives have a fitted effect of over 50% in size)
Outline: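 VDR-bla cells were preincubated 4 h at 37C/5% CO2, then exposed to compounds for 16 h. After the 2 h room-temperature bla FRET read, CellTiter-Glo was added to the same wells and luminescence read after 30 min.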

[8] = qHTS assay to identify small molecule antagonists of the vitamin D receptor (VDR) signaling pathway - cell viability counter screen (AID 743225; active = well fitted curve in the direction sought with a large enough effect in the repeat runs; an effect the other way counts as inactive or inconclusive; note: nearly all actives have a fitted effect of over 50% in size)
Outline: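 VDR-UAS-bla HEK 293T cells were plated and incubated 4 h at 37C, then dosed with compound plus 3 nM (final) 1-alpha,25-dihydroxyvitamin D3 for 16 h. After the 2 h beta-lactamase read, viability in the same wells was read as CellTiter-Glo luminescence after 30 min at room temperature.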

[9] = qHTS assay to identify small molecule agonists of the NFkB signaling pathway - cell viability counter screen (AID 1159515); note: series mostly up to about 61 µM; nearly all actives have a fitted effect of over 55% in size
Outline: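 NFkB-bla ME-180 cells, 2,000/well, were plated overnight at 37 C, 5% CO2, then exposed to compounds in DMSO for 5 hr. After the bla FRET read, CellTiter-Glo was added to the same wells; luminescence was read after 30 min at room temperature.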

[10] = qHTS assay to identify small molecule agonists of the endoplasmic reticulum stress response signaling pathway (AID 1159516; active = well fitted activation curve with a large enough effect in the signal ratio in the repeat runs, not every such curve was filed as active; the % refers to the signal ratio)
Outline: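 CellSensor ESRE-bla HeLa cells, carrying a beta-lactamase reporter driven by the ER stress response element, were plated overnight and exposed to compounds for 5 hr at 37 C. Reporter activity was read as FRET substrate fluorescence after 2 hr at room temperature.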

[11] = qHTS assay to identify small molecule agonists of the endoplasmic reticulum stress response signaling pathway - cell viability counter screen (AID 1159517)
Outline: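 HeLa cells carrying an ESRE-driven beta-lactamase reporter receive compound for 5 hr at 37 C. Cell viability is then gauged with CellTiter-Glo by luminescence, 30 min at room temperature.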

[12] = qHTS assay to identify small molecule antagonists of the retinoid-related orphan receptor gamma (ROR-gamma) signaling pathway - cell viability counter screen (AID 1159520; active = well fitted curve in the direction sought with a large enough effect in the repeat runs; an effect the other way counts as inactive or inconclusive; note: nearly all actives have a fitted effect of over 50% in size)
Outline: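 Cytotoxicity was read from cellular ATP (CellTiter-Glo luminescence) after 16 hr at 37 C with 1 uM doxycycline induction. The inducer was added 2 hr after compound transfer to Tet-on ROR gamma CHO cells.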

[13] = target: Nuclear receptor ROR-gamma (Homo sapiens) (UniProt P51449); assay: qHTS assay to identify small molecule antagonists of the retinoid-related orphan receptor gamma (ROR-gamma) signaling pathway (AID 1159521; active = well fitted curve in the direction sought with a large enough effect in the repeat runs; an effect the other way counts as inactive or inconclusive)
Outline: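 Tet-on ROR-gamma CHO cells with ROR response element-luciferase reporter; compounds added 2 hr before 1 uM doxycycline induction, then 16 hr at 37 C. Antagonism scored as decreased ONE-Glo luminescence.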

[14] = qHTS assay to identify small molecule agonists of the AP-1 signaling pathway - cell viability counter screen (AID 1159525); note: nearly all actives have a fitted effect of over 55% in size
Outline: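 Luminescent ATP readout (Cell Titer Glo, 30 min RT), normalised to DMSO and tetra n-octyl ammonium bromide controls. Cells were ME-180 AP-1-bla in 0.5% dialyzed FBS Opti-MEM, with a 5 h, 37 °C compound exposure.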

[15] = qHTS assay to identify small molecule agonists of the AP-1 signaling pathway (AID 1159526)
[16] = target: Retinoic acid receptor RXR-alpha (Homo sapiens) (UniProt P19793); assay: qHTS assay to identify small molecule agonists of the RXR signaling pathway (AID 1159527); note: nearly all actives have a fitted effect of over 35% in size
Outline: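 GeneBLAzer RXR-alpha-UAS-bla HEK 293T cells in 2% charcoal-stripped FBS medium were exposed to compounds for 16 hr at 37 C in agonist mode. Beta-lactamase reporter read as 460/530 nm FRET ratio after 2 hr substrate loading.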

[17] = qHTS assay to identify small molecule agonists of the peroxisome proliferator-activated receptor delta (PPARd) signaling pathway - cell viability counter screen (AID 743211; active = well fitted curve in the direction sought with a large enough effect in the repeat runs; an effect the other way counts as inactive or inconclusive; note: nearly all actives have a fitted effect of over 55% in size)
Outline: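 PPARd-bla HEK293H cells (3000/well) were pre-incubated 5 h at 37 C, then exposed to compound for 17 h at 37 C. After 2 h with LiveBLAzer substrate, CellTiter-Glo was added to the same wells; luminescence read after 30 min at room temperature.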

[18] = target: Vitamin D3 receptor (Homo sapiens) (UniProt P11473); assay: qHTS assay to identify small molecule antagonists of the vitamin D receptor (VDR) signaling pathway (AID 743223; active = well fitted inhibition curve with a large enough effect in the signal ratio in the repeat runs, not every such curve was filed as active; the % refers to the signal ratio)
Outline: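 VDR-bla cells were treated with compound plus 3 nM final 1alpha,25-dihydroxyvitamin D3 for 16 h at 37C. Beta-lactamase reporter read by B/G FRET substrate fluorescence after 2 h at room temperature. qHTS format.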

[19] = target: Bile acid receptor (Homo sapiens) (UniProt Q96RI1); assay: qHTS assay to identify small molecule antagonists of the farnesoid-X-receptor (FXR) signaling pathway (AID 743217; active = well fitted inhibition curve with a large enough effect in the signal ratio in the repeat runs, not every such curve was filed as active; the % refers to the signal ratio)
Outline: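 FXR-UAS-bla HEK 293T cells pre-incubated 5 h at 37 °C, then exposed to compounds with chenodeoxycholic acid (50 uM final) for 16 h at 37 °C. Beta-lactamase reporter read by LiveBLAzer B/G FRET substrate fluorescence after 2 h at room temperature.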

[20] = target: Bile acid receptor (Homo sapiens) (UniProt Q96RI1); assay: qHTS assay to identify small molecule agonists of the farnesoid-X-receptor (FXR) signaling pathway (AID 743220; active = well fitted activation curve with a large enough effect in the signal ratio in the repeat runs, not every such curve was filed as active; the % refers to the signal ratio)
Outline: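 Beta-lactamase reporter under UAS control in GeneBLAzer FXR HEK 293T cells (5000/well) measured with LiveBLAzer FRET substrate after 2 h at room temperature. Compound exposure lasted 16 h at 37C.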

Measured: Potency

Chain of Retinoic acid receptor RXR-alpha (Homo sapiens) (P19793 whole entry, looked up): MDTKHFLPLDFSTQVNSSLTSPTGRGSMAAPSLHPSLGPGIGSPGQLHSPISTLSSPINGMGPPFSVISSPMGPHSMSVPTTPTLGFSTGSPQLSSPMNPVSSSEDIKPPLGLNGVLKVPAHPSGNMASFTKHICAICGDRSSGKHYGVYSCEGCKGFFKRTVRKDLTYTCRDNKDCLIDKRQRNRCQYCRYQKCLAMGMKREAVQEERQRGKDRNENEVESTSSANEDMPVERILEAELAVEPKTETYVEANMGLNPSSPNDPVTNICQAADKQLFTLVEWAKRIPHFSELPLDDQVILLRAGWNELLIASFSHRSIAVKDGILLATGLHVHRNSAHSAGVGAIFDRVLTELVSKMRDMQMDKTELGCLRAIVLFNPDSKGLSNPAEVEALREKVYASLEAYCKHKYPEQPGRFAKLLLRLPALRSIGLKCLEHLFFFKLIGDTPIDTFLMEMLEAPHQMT
Chain of Bile acid receptor (Homo sapiens) (Q96RI1 whole entry, looked up): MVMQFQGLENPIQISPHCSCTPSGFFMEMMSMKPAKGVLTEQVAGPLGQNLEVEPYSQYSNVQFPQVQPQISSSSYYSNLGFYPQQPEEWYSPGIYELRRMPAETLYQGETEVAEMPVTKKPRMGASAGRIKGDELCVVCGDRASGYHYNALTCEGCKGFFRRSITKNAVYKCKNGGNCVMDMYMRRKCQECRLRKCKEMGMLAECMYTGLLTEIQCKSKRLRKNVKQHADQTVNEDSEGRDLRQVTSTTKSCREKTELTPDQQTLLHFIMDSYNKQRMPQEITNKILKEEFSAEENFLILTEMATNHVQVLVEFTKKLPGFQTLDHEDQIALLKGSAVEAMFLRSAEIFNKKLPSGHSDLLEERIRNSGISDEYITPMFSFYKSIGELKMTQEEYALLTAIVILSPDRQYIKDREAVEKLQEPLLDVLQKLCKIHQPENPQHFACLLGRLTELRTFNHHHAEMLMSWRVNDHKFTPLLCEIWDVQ
Chain of Vitamin D3 receptor (Homo sapiens) (P11473 whole entry, looked up): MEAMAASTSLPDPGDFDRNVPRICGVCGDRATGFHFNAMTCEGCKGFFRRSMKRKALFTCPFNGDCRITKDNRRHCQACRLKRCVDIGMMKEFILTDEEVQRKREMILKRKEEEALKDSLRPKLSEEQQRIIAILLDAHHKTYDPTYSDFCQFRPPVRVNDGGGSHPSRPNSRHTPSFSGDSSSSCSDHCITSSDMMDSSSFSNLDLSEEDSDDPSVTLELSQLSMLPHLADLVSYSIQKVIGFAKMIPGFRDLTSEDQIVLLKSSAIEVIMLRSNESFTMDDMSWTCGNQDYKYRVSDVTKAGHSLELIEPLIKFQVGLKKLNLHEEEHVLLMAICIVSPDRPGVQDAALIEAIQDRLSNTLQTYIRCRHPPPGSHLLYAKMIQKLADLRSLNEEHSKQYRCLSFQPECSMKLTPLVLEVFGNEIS
Chain of Peroxisome proliferator-activated receptor delta (Homo sapiens) (Q03181 whole entry, looked up): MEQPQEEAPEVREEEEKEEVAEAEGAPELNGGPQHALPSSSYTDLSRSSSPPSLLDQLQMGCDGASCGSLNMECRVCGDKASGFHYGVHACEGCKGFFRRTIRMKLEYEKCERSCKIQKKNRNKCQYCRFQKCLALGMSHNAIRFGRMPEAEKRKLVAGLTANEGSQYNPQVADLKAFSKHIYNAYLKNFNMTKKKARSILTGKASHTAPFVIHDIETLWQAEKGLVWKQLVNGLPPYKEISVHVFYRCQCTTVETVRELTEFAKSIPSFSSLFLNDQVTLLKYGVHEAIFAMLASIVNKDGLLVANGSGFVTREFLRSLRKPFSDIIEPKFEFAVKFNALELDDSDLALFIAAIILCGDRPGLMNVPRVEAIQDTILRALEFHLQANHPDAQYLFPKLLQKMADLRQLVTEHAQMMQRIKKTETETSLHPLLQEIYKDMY

COC(=O)C1=C(C)NC(C)=C(C(=O)OC(C)C)C1c1cccc2nonc12 (stereo unspecified)
not listed: [17] | [18] | [19] | [20]
inactive: all other assays above

O=C(CO)[C@@H](O)[C@H](O)[C@@H](O)CO
not listed: [1] | [3] | [4] | [6] | [18] | [19] | [20]
inactive: all other assays above

O=[N+]([O-])c1ccc(/C=N\O)o1
not listed: [1] | [2] | [3] | [5] | [19] | [20]
inactive: all other assays above

COc1cc(C(=O)NCc2ccc(OCCN(C)C)cc2)cc(OC)c1OC
not listed: [6] | [17] | [18] | [19] | [20]
inactive: all other assays above

NC(=O)N1c2ccccc2CC(=O)c2ccccc21
not listed: [4] | [17] | [18] | [19] | [20]
inactive: all other assays above

CNCC(O)c1ccc(O)c(O)c1 (stereo unspecified)
not listed: [1] | [2] | [3] | [4] | [19] | [20]
inactive: all other assays above

CCCCS(=O)(=O)N[C@@H](Cc1ccc(OCCCCC2CCNCC2)cc1)C(=O)O
not listed: [4] | [6] | [17] | [18] | [19] | [20]
inactive: all other assays above

[O-][n+]1cccc(CO)c1
not listed: [5] | [17] | [19] | [20]
inactive: all other assays above

COc1cccc(OC)c1C(=O)N[C@@H]1C(=O)N2[C@@H]1SC(C)(C)[C@@H]2C(=O)O
not listed: [1] | [3] | [17] | [19] | [20]
inactive: all other assays above

C=CN1CCCCCC1=O
not listed: [17] | [18] | [19] | [20]
inactive: all other assays above

O=C(CO)[C@@H](O)[C@H](O)[C@H](O)CO
not listed: [1] | [2] | [3] | [4] | [6] | [18] | [19] | [20]
inactive: all other assays above

O=C(O)CCCC[P+](c1ccccc1)(c1ccccc1)c1ccccc1
not listed: [3] | [17] | [18] | [19] | [20]
inactive: all other assays above

CCOCC(C)O (stereo unspecified)
not listed: [8] | [17] | [18]
inactive: all other assays above

CC(C)CC(C)(N)C#N (stereo unspecified)
not listed: [4] | [17] | [18]
inactive: all other assays above

CCCc1nn(C)c2c(=O)[nH]c(-c3cc(S(=O)(=O)N4CCN(C)CC4)ccc3OCC)nc12
not listed: [6] | [17] | [19] | [20]
inactive: all other assays above

O=[N+]([O-])c1cncn1CCN1CCOCC1
not listed: [1] | [3] | [13] | [19] | [20]
inactive: all other assays above

CC(C)[C@H]1CC[C@@H](C)CC1=O
not listed: [1] | [3] | [6] | [17] | [18] | [19] | [20]
inactive: all other assays above

CN(C)C(=O)Oc1ccc[n+](C)c1
not listed: [2] | [3] | [6] | [13] | [18] | [19] | [20]
inactive: all other assays above
